The results in this text go back to PubChem BioAssay (NCATS).

A number with no mark means an inactive call. Inconclusive results are not listed. Active and inactive are the calls of the source. Unless noted, calls come from the whole dose curve; as a rule, active = well fitted curve in either direction with a large enough effect (not every such curve was filed as active); inconclusive = small, poorly fitted or top-dose-only effect, or another doubt; inactive = flat fitted curve, though single readings scatter. A value given as a limit tells only on which side of the number the result lay.

Test [1] addresses Lysosomal acid glucosylceramidase (Homo sapiens) (UniProt P04062). Nature of the test: Glucocerebrosidase-p2 (AID 348; in the data active = potency below about 10 µM; note: potency is the fitted concentration of half-maximal effect). The note with it: purified GBA, blue fluorogenic substrate, 40 min. The procedure, abridged: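 Compounds titrated from 0.6 nM upwards against 0.2 nM enzyme in pH 5.9 citric acid/KH2PO4, taurocholate, tween-20; blue fluorogenic substrate 80 uM, 40 min room temperature, stopped and read Ex 365/Em 440 for AC50.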

Test [2] is described as follows: AP1 Signaling Pathway (AID 357). Note: % is set by controls: 0 for no effect and ±100 for the full control effect. The note with it: ME-180 AP-1-bla reporter, EGF-induced, beta-lactamase ratio, 5 h; at 7.69 µM (top of the series) unless noted. The method in brief:
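AP-1-bla ME-180 cells with beta-lactamase reporter under AP-1 response element, stimulated with EC50 EGF; compounds titrated, 5 hours at 37 degrees Celsius. CCF4 read at 460/530 nm ratio; positive and negative modulators judged by AC50.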

Test [3] concerns the target Cytochrome P450 1A2 (Homo sapiens) (UniProt P05177). Briefly: p450-cyp1a2 (AID 410; calls by dose curve; note: potency is the fitted concentration of half-maximal effect;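 for activity change, negative = inhibition: -100% = full effect of reference inhibitor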). The following applies: recombinant CYP1A2, luciferin-ME demethylation, luminescence; series mostly up to 11.4 µM. The method in brief:
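Luminescent readout of luciferin formed from Luciferin-ME by human CYP1A2; data normalized against complete inhibition by 57 uM furafylline. Enzyme 20nM, substrate 100uM at Km, 100mM KPO4 buffer, 60 min reaction at room temperature.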

The nature of test [4]: NFAT Signaling Pathway (AID 444).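 Note: carbachol stimulus at about its EC50 of 1 µM final; % is set by controls: 0 for no effect and ±100 for the full control effect.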 The following applies: Jurkat NFAT-bla M1, carbachol, beta-lactamase ratio, 5 h; at 7.69 µM (top of the series) unless noted. The method in brief: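 Jurkat cells carrying an NFAT-driven β-lactamase reporter and co-transfected muscarinic M1 receptor were treated with compound plus carbachol (1 uM final, an EC50 level) for 5 h at 37 °C. CCF4 loading followed for 1 h at RT; 460/530 nm ratio gave %activity.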

Test [5] is described as follows: Stat Signaling Pathway (AID 446).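 Note: ME-180 cervical cancer cells given 40 pM IL-6 alongside compound; SIE-controlled beta-lactamase reporter measured as 460/530 nm FRET emission ratio; % is set by controls: 0 for no effect and ±100 for the full control effect.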 The note with it: ME-180 SIE beta-lactamase reporter, IL-6 stimulated, 5 h; at 7.69 µM (top of the series) unless noted. The procedure, abridged:
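Reporter line: ME-180 cervical carcinoma, SIE-beta-lactamase. Treatment: compound with 40 pM IL-6, 5 hrs, 37 C, in low-serum OPTI-MEM with 10 mM HEPES pH 7.3. Detection: 460/530 nm fluorescence.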

For test [6], the target named is Glucocorticoid receptor (Homo sapiens) (UniProt P04150). Nature of the test: GR-GFP Redistribution (AID 450;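 active = compounds whose dose series gives a full or clear partial fitted curve of increased nuclear translocation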; note: potency is the fitted concentration of half-maximal effect). The following applies: U2OS GR-GFP nuclear translocation, laser cytometry, 2 h.
The target is the same in test [7]. Nature of the test: GR-EFC Redistribution (AID 451; calls by dose curve; note: potency is the fitted concentration of half-maximal effect). The note with it: CHO-K1 GR-EFC translocation, beta-gal luminescence, 2 h. The procedure, abridged:
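CHO-K1 cells stably expressing nuclear-localized β-gal enzyme acceptor and GR fused C-terminally to the enzyme donor fragment; ligand-driven nuclear translocation restores β-gal by complementation. Compounds titrated up to 46 uM final, 2 h at 37 °C; luminescence read.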

The target in test [8] is Mitogen-activated protein kinase 10 (Mus musculus) (UniProt Q61831). Briefly: JNK3 AlphaScreen Assay (AID 530).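 Note: kinase came from lysate of stimulated human HepG2 cells; signal reports phosphorylation of biotinylated GST-cJun 1-79 at Ser73 with 10 µM ATP; % is set by controls: 0 for no effect and ±100 for the full control effect.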 The note with it: JNK3 lysate, c-Jun phosphorylation; series mostly up to 11.4 µM. The method in brief:
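Inhibitors reduce antibody binding to phosphorylated biotin-cJun, lowering AlphaScreen luminescence. Lysates from HepG2 cells pre-activated by IL-1beta plus TNF-alpha supplied JNK3; compounds were titrated.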
(In general: Bead proximity is the source of the signal in Alpha formats.)

Test [9] has as its target 3',5'-cyclic-AMP phosphodiesterase 4B (Homo sapiens) (UniProt Q07343). Briefly: qHTS Assay for Inhibitors of PDE-IV (AID 607; active = well fitted activation curve with a large enough effect in the main read-out, with a control signal flat, not every such curve was filed as active; note: % of control where 0% means no effect). The following applies: HEK293 ACTOne CNG channel cells, membrane potential fluorescence; series mostly up to 22.9 µM. The procedure, abridged:
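Cell-based read-out of cAMP via a modified cyclic nucleotide-gated channel and membrane potential dye (535/590 nm) in HEK293 cells expressing PDE4 endogenously. Compounds tested up to 22.9 uM final; 100 uM RO 20-1724 reference.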
For orientation: In qHTS, concentration-response curves come from the screen itself.

For test [10], the target named is Cytochrome P450 2C9 (Homo sapiens) (UniProt P11712). Briefly: qHTS Assay for Inhibitors and Substrates of Cytochrome P450 2C9 (AID 883; active = well fitted curve in the direction sought with a large enough effect; an effect the other way counts as inactive or inconclusive; note: % is set by controls: 0 for no effect and ±100 for the full control effect; nearly all actives have a fitted effect of over 60% in size). The note with it: recombinant CYP2C9, luciferin-H luminescence, 60 min; series mostly up to 11.4 µM. The method in brief:
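A luminogenic readout tracked human CYP2C9 (10nM) converting deoxyluciferin (100uM, at KM) in 25mM KPO4 during 60 min at 37C with regenerated NADPH. Values normalized to 57uM sulphaphenazole as complete inhibition.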

Test [11] has as its target Cytochrome P450 3A4 (Homo sapiens) (UniProt P08684). Nature of the test: qHTS Assay for Inhibitors and Substrates of Cytochrome P450 3A4 (AID 884; active = well fitted curve in the direction sought with a large enough effect; an effect the other way counts as inactive or inconclusive; note: potency is the fitted concentration of half-maximal effect; nearly all actives have a fitted effect of over 50% in size). The note with it: recombinant CYP3A4, Luciferin-PPXE luminescence; series mostly up to 57.1 µM. The method in brief: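 20 nM human CYP3A4 with 25 uM Luciferin-PPXE (at KM) in 200 mM KPO4, preincubated 10 min with compound; NADPH regeneration started a 60 min RT reaction. Luciferin detected by luminescence, normalized to 57 uM ketoconazole as full inhibition.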

Test [12] has the same target. Nature of the test: qHTS Assay for Activators of Cytochrome P450 3A4 (AID 885; active = well fitted curve in the direction sought with a large enough effect; an effect the other way counts as inactive or inconclusive; note: nearly all actives have a fitted effect of over 65% in size). The following applies: recombinant CYP3A4, Luciferin-PPXE luminescence, 60 min; series mostly up to 11.4 µM. The procedure, abridged:
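Signal was normalized against complete inhibition by 57 uM ketoconazole. The reaction used 20nM CYP3A4 with 25uM Luciferin-PPXE, 10-min compound preincubation and a 60-min NADPH-supported step at RT.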

Chain of Glucocorticoid receptor (Homo sapiens) (P04150 whole entry, looked up): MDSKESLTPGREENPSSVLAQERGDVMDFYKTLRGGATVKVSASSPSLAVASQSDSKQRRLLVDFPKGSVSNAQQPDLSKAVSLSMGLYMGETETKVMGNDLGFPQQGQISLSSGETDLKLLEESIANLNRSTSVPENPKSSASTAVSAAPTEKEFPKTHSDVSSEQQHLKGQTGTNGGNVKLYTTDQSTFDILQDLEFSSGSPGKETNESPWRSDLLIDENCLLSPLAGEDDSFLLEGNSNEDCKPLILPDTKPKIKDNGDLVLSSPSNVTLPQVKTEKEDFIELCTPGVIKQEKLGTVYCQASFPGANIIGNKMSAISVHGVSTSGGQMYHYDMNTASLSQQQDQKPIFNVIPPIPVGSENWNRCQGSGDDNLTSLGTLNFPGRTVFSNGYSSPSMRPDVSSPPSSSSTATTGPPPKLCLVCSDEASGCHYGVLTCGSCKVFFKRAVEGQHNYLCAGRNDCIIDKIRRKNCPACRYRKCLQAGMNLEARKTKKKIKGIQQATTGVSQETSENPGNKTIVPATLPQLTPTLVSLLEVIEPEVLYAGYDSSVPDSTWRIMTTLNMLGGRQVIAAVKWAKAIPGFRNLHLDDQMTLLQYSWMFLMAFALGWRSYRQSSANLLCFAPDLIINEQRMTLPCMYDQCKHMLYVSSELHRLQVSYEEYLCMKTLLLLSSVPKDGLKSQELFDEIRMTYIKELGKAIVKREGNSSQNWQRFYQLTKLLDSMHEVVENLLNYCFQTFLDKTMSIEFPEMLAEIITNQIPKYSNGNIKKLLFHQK
Chain of 3',5'-cyclic-AMP phosphodiesterase 4B (Homo sapiens) (Q07343 whole entry, looked up): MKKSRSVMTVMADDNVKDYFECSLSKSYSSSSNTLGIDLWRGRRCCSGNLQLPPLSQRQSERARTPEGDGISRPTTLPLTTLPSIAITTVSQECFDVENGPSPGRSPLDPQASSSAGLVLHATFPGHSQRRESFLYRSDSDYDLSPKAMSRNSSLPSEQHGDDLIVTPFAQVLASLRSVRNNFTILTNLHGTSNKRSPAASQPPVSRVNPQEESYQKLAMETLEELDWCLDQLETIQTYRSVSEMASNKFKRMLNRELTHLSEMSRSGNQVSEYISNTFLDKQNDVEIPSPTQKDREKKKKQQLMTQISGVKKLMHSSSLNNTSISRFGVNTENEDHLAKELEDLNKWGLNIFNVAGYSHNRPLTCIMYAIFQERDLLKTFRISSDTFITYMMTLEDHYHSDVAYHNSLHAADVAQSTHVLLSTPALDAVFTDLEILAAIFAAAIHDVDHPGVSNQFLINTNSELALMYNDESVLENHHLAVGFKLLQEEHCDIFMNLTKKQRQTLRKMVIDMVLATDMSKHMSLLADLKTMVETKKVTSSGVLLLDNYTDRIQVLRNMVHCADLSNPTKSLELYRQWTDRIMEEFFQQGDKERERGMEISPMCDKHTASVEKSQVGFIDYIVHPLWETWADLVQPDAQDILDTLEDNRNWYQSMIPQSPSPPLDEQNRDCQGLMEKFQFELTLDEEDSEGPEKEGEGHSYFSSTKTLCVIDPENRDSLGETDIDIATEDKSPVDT
Chain of Lysosomal acid glucosylceramidase (Homo sapiens) (P04062 whole entry, looked up): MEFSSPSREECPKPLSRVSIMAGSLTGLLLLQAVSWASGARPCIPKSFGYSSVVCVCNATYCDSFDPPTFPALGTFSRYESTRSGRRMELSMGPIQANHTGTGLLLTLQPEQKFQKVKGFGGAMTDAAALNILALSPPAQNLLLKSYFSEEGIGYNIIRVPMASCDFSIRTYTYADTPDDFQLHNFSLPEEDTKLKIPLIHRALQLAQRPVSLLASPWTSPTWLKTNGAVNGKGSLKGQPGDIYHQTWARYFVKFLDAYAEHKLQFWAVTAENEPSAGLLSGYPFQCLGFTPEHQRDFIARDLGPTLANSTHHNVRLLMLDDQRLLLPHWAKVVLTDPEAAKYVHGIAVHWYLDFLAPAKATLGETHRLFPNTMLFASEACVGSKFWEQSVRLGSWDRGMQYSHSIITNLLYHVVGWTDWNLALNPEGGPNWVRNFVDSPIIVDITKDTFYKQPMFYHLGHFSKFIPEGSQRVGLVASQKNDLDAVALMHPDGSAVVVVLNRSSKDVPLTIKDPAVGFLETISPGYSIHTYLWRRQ
Chain of Cytochrome P450 1A2 (Homo sapiens) (P05177 whole entry, looked up): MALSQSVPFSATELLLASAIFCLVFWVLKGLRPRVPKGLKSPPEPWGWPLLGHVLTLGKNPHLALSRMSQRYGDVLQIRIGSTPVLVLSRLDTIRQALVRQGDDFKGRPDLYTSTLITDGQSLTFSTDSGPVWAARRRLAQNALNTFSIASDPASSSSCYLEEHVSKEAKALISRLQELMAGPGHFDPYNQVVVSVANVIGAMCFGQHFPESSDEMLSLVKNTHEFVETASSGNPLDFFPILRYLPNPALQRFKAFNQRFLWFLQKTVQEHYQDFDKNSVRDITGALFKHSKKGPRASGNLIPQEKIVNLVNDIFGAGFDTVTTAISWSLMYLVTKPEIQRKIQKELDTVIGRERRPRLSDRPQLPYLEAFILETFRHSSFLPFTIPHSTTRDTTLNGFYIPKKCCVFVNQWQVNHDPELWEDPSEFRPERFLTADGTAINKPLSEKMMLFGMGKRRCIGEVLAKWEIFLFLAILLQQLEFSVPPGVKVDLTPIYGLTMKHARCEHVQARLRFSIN
Chain of Cytochrome P450 2C9 (Homo sapiens) (P11712 whole entry, looked up): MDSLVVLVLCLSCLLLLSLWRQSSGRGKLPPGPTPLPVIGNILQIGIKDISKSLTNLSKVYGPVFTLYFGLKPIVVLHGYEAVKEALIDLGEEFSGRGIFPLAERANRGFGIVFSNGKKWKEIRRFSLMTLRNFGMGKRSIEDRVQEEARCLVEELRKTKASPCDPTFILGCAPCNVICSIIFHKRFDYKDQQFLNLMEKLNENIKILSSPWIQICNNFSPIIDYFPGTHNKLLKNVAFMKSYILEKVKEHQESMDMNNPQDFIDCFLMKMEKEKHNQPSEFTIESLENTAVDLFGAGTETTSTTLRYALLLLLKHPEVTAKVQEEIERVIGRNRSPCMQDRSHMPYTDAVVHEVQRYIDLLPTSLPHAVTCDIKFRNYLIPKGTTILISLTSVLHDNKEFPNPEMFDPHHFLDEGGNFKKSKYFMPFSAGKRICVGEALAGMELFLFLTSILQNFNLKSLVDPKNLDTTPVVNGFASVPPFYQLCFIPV
Chain of Cytochrome P450 3A4 (Homo sapiens) (P08684 whole entry, looked up): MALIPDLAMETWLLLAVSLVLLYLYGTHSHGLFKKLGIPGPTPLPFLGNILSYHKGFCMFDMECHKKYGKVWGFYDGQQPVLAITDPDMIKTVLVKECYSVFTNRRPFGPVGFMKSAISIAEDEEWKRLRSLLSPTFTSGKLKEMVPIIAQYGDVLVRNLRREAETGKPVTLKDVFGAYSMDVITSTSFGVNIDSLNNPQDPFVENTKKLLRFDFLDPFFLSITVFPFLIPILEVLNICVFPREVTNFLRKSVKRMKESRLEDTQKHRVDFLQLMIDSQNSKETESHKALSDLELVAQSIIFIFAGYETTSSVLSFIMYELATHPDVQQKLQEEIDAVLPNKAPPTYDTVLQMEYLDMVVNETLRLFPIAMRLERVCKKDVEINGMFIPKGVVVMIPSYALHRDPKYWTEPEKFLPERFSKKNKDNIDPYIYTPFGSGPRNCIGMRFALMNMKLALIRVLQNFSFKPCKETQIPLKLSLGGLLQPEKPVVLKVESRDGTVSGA

In the case of `CC(C)=NNc1ncnc2nc[nH]c12`, the Potency in test [1] was more than 11.4 µM; in test [3], 0.794 µM (active); in test [6], more than 46 µM; in test [7] it was more than 9.22 µM. The activity change, negative = inhibition is -3.94% in test [2] and 3.34% in test [4]. In addition, in [5], the activity, negative = inhibition is 8.2%. Also, the Potency entry in test [8] and in test [9] was “inactive” throughout.
`NC(N)=NC(N)=Nc1ccccc1` (tested in a mixture with another compound): the Potency in test [1] is more than 11.4 µM; in test [3], 3.16 µM (active); in [6], more than 46 µM; in test [7] it was more than 9.22 µM. Besides, the activity change, negative = inhibition in [2] was -4.98%; in test [4], 10.5%. Besides, the activity, negative = inhibition in [5] is 1.58%. The Potency entry in test [8] and in test [9] was “inactive” in each case.
For the compound `NS(=O)(=O)c1ccc(NCc2cnc3ccccc3n2)cc1`, the Potency is more than 11.4 µM in [1], more than 46 µM in test [6] and more than 9.22 µM in test [7]. Moreover, the activity change, negative = inhibition was 5.55% in test [2], -18.2% [at 2.29 µM] in [3] and 6.06% in test [4]. Also, the activity, negative = inhibition in test [5] is 3.16%. Moreover, the Potency entry in test [8] and in test [9] was “inactive” throughout.
For `O=C(O)C12CC3(C(=O)O)CC(C(=O)O)(CC(C(=O)O)(C1)C3=O)C2=O`, the Potency in test [1] was more than 11.4 µM; in test [6] it was more than 46 µM; in [7], more than 9.22 µM. In addition, the values for the activity change, negative = inhibition in test [2], in test [3] and in test [4] were -2.38%, -4.3% [at 2.29 µM] and 6.84%, respectively. Moreover, the activity, negative = inhibition in test [5] was 4.13%. Moreover, the Potency result in [8] and in [9] was “inactive” in each case.
Regarding `N[C@@H](Cc1[nH]nc2ccccc12)C(=O)O`, the Potency is more than 11.4 µM in test [1], more than 46 µM in [6] and more than 9.22 µM in test [7]. Moreover, the activity change, negative = inhibition in test [2] is 5.54%; in test [4], -12.5%. Further, the Potency entry in [3], in test [8] and in test [9] was “inactive” in each case. In test [5], the activity, negative = inhibition is -0.642%.
Turning to `O=C(Nc1cccc2ccccc12)c1ccccc1`, the Potency in test [1] was more than 11.4 µM; in test [3], 3.98 µM (active); in test [6], more than 46 µM; in test [7], more than 9.22 µM; in test [11], 3.16 µM (active). In addition, the activity change, negative = inhibition is -4.06% in test [2] and -11.4% in test [4]. The activity, negative = inhibition in test [5] was 3.33%. For the same compound, the Potency entry in test [8], in test [9], in [10] and in [12] was “inactive” in each case.
With `CCOc1ccccc1/C=C(\C#N)C(N)=O`, the Potency in test [1] is more than 11.4 µM; in [3], 2 µM (active); in test [6], more than 46 µM; in test [7], more than 9.22 µM. Moreover, the results for the activity change, negative = inhibition in test [2] and in test [4] were 3.2% and -1.04%, respectively. Further, the activity, negative = inhibition in test [5] was 4.29%. For the same compound, the Potency entry in test [8], in [9] and in [10] was “inactive” throughout.
